High-throughput results (PubChem BioAssay)
Sampled rows, rich in hits. Any-hit rate of the full collection: about 3.4%.
MITF primary = MITF inhibitors, primary screen, biochemical, AlphaScreen, human; Microphthalmia-associated transcription factor (Homo sapiens), O75030; AlphaScreen MITF homodimerization, bead proximity signal; inhibition, % at 2.6 µM; 650,000 tested, 0.91% active; AID 1259374, 2018; in the data active means inhibition above about 50%;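 further: 0% = vehicle wells with protein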
GPR151 activ = activators of human GPR151, primary screen, cell-based, PathHunter beta-arrestin, luminescence; G-protein coupled receptor 151 (Homo sapiens), Q8TDV0; activation, % at 11.2 µM; PathHunter beta-arrestin GPR151 cells; 650,000 tested, 1% active; in the data active means activation above about 4.9%;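 further: 0% = median of compound wells and 100% = cells with positive control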
TEAD-YAP inh = TEAD-YAP interaction inhibition, primary screen, TEAD-YAP interaction inhibitor project, luminescence, HEK-TIYL cells; TEAD-Gal4/YAP UAS-luciferase luminescence; inhibition, % at 9.12 µM; 640,000 tested, 1.4% active; AID 1259422, 2018; in the data active means inhibition above about 32%;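 further: 0% = median of test compound wells and 100% = reference inhibitor wells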
FBW7 act = FBW7 E3 ligase activators, primary screen, biochemical, AlphaScreen, human | F-box/WD repeat-containing protein 7 (Homo sapiens), Q969H0 | AlphaScreen FBW7–phospho-cyclin E peptide binding, activator screen | normalized activity (activation), % at 26.1 µM | 650,000 tested, 0.13% active | AID 1259310, 2017; in the data active means normalized activity above about 1.9%;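 further: purified mutant Fbw7 with reduced substrate affinity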
Target sequence (Q969H0 whole entry, looked up): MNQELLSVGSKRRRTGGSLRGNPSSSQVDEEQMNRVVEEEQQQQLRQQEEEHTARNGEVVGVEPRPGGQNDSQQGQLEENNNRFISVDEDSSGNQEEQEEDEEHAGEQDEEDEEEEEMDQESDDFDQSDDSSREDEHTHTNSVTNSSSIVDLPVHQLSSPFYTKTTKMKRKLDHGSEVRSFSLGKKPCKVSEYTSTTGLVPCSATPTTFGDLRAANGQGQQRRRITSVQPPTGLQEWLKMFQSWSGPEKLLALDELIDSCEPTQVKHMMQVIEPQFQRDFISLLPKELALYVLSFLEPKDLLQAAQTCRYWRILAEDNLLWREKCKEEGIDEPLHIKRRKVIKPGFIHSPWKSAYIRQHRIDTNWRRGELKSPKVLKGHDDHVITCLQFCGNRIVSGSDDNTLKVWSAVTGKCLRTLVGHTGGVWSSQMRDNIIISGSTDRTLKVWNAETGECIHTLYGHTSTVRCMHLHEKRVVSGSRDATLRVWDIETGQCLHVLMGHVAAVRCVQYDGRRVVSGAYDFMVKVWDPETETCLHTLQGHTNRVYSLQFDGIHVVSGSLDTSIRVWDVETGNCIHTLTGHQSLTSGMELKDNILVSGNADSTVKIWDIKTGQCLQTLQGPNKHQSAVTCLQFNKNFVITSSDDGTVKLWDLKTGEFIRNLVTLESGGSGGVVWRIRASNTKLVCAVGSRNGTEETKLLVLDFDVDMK
An asterisk follows results filed as active.

Cc1ccc(Nc2nc(-c3ccc(C)cc3)nc3ccccc23)cc1 was read as MITF primary 12, GPR151 activ -2, TEAD-YAP inh 7 and FBW7 act 0.
Screening COc1ccc(N2CCn3c(SCc4cccc(C)c4)nnc32)cc1 returned MITF primary -4, GPR151 activ -1, TEAD-YAP inh 8 and FBW7 act 1.9*.
Screening CCCCC/C=C/C=C1/C=CC(=O)[C@@H]1C/C=C\CCCC(=O)O returned MITF primary 26 and GPR151 activ 1.
`CCCCCCCCCCCC1N[C@H](C(=O)O)CS1` (some centres not stated) gave MITF primary 10 and GPR151 activ 1.
For Cc1ccc(/C=C(/C#N)c2ccc3c(c2)OCO3)cc1[N+](=O)[O-] the results were MITF primary 5, GPR151 activ -1, TEAD-YAP inh -2 and FBW7 act 0.
`COc1ccc(N(CC(=O)N2CCCCC2)S(=O)(=O)c2ccc(C)cc2)cc1` gave MITF primary -3, GPR151 activ 2, TEAD-YAP inh 3 and FBW7 act 0.
`COc1ccc2nc(-c3ccc(NS(=O)(=O)c4ccc(C)cc4)cc3)cn2n1` gave MITF primary 9, GPR151 activ 1, TEAD-YAP inh -29 and FBW7 act 0.
`O=C(/C=C/Nc1cccc(Cl)c1Cl)c1ccco1` gave MITF primary -3, GPR151 activ -2, TEAD-YAP inh 53* and FBW7 act 0.
For CC1(C)CC(=O)C=C(NNC(=O)/C(=C/c2ccccc2)CCO)C1 the results were MITF primary 11, GPR151 activ 1, TEAD-YAP inh 11 and FBW7 act 1.9*.
CC(=O)Nc1ccccc1NC(=O)c1cc([N+](=O)[O-])ccc1Cl was read as MITF primary -4, GPR151 activ 1, TEAD-YAP inh 3 and FBW7 act 0.
Screening COc1cc2c(cc1OC)C(COc1ccc([N+](=O)[O-])cc1)N(C(=O)c1ccc3c(c1)OCO3)CC2 (configuration not stated) returned MITF primary 11, GPR151 activ -1, TEAD-YAP inh 1 and FBW7 act 2.1*.
Screening c1cn(Cc2ccc(Nc3nccc(-c4cncc(N5CCOCC5)c4)n3)cc2)cn1 returned MITF primary 3, GPR151 activ 0, TEAD-YAP inh 68* and FBW7 act 0.
For CC(C)C(=O)NC(c1ccccc1Cl)c1ccc2cccnc2c1O (configuration not stated) the results were MITF primary 19, GPR151 activ 1, TEAD-YAP inh 84* and FBW7 act -2.
For COc1ccc(CCC(C)NCCCn2ccnc2)cc1 (configuration not stated) the results were MITF primary 43, GPR151 activ -1, TEAD-YAP inh 4 and FBW7 act 0.
`COc1ccc2c(c1)C(C)=CC(C)(C)N2C(=O)CCl` gave MITF primary -5, GPR151 activ 1, TEAD-YAP inh 35* and FBW7 act 0.
Screening CCOc1ccc(-c2noc(CCC(=O)O)n2)cc1 returned MITF primary -18, GPR151 activ 0, TEAD-YAP inh 50* and FBW7 act 0.
CNC(=O)C(=O)N/N=C/c1c(O)ccc2ccccc12 was read as MITF primary -52, GPR151 activ -1, TEAD-YAP inh -3 and FBW7 act 1.
Screening COc1cccc(/C=N\Nc2nnc3c(n2)[nH]c2c(C)cccc23)c1 returned MITF primary 9, GPR151 activ -1, TEAD-YAP inh 2 and FBW7 act 0.
For CCc1ccc2nc(N3CCC(C(=O)N4CCCC4)CC3)sc2c1 the results were MITF primary 2, GPR151 activ 0, TEAD-YAP inh 48* and FBW7 act 0.
`Nc1ccc(-c2nc3cc([N+](=O)[O-])ccc3o2)cc1` gave MITF primary 3, GPR151 activ -2, TEAD-YAP inh -39 and FBW7 act 0.
Screening Cc1ccc(C(=O)N2CCN(c3ccc([N+](=O)[O-])cc3)CC2)c(Cl)c1 returned MITF primary -4, GPR151 activ -1, TEAD-YAP inh 35* and FBW7 act 0.
CCOCCOC(=O)c1[nH]c2c(c1C)C(=O)CC(c1ccco1)C2 (configuration not stated) was read as MITF primary -6, GPR151 activ 0, TEAD-YAP inh 51* and FBW7 act 0.
Screening Cc1cc(=O)c2c([nH]1)c(C)cc1c(C)c(C)n(C)c12 returned MITF primary 14, GPR151 activ 4, TEAD-YAP inh -6 and FBW7 act 0.
`Oc1c(C=Nc2ccccc2)sc2ccccc12` gave MITF primary -1, GPR151 activ -1, TEAD-YAP inh 5 and FBW7 act 0.
Screening Cn1cc(C(=O)N/N=C/c2c[nH]c3ccccc23)c2ccccc21 returned MITF primary 2, GPR151 activ 0, TEAD-YAP inh 37* and FBW7 act 0.
Screening O=C(Nc1cccc(-c2nc3ccc(NC(=O)c4cccnc4)cc3o2)c1)c1cccnc1 returned MITF primary 5, GPR151 activ 2, TEAD-YAP inh 41* and FBW7 act 0.
Screening COc1ccc(C2C(C#N)=C(N)Oc3c2sc2ccccc32)c(OC)c1 (configuration not stated) returned MITF primary -3, GPR151 activ -1, TEAD-YAP inh 64* and FBW7 act 0.
Screening COc1cccc(CC2(C3CCN(Cc4cccnc4)CC3)NC(=O)N(C)C2=O)c1 (configuration not stated) returned MITF primary -5, GPR151 activ 1, TEAD-YAP inh -2 and FBW7 act 0.
For CCCNC(=O)C(=O)NCC1CCCN1S(=O)(=O)c1ccc(C)cc1 (configuration not stated) the results were MITF primary 3, GPR151 activ 2, TEAD-YAP inh 10 and FBW7 act 0.
`O=C(Nc1nccs1)c1cn(-c2ccccc2)nc1-c1cccnc1` gave MITF primary -2, GPR151 activ 2, TEAD-YAP inh 38* and FBW7 act 0.
`O=C(O)/C=C\C(=O)Nc1ccc(Br)cc1` gave MITF primary 4, GPR151 activ 1, TEAD-YAP inh 5 and FBW7 act 0.
